The panel holds about 83,000 compounds, 20% with a hit somewhere; the sample as a whole holds those more often.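 96-well plates, one dose, 48 hours. Percent growth reported; active if below 10.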 A number with no mark means an inactive call. The source made the active and inactive calls.
Tests used:
Test in all cases: NCI-60 one-dose screen, 48 h (100 = growth as untreated, 0 = no growth, -100 = all killed)
[1] = tested on: SK-MEL-2 melanoma; conditions: 10 µM unless noted
[2] = tested on: EKVX NSCLC; conditions: 10 µM unless noted
[3] = tested on: SN12C renal; conditions: 10 µM unless noted
[4] = tested on: UO-31 renal; conditions: 10 µM unless noted
[5] = tested on: ACHN renal; conditions: 10 µM unless noted
[6] = tested on: CAKI-1 renal; conditions: 10 µM
[7] = tested on: A498 renal; conditions: 10 µM unless noted
[8] = tested on: CCRF-CEM leukemia; conditions: 10 µM unless noted
[9] = tested on: MOLT-4 leukemia; conditions: 10 µM unless noted

SMILES | growth [1] | growth [2] | growth [3] | growth [4] | growth [5] | growth [6] | growth [7] | growth [8] | growth [9]
COc1cccc(-c2nc3sccn3c2-c2ccnc(NCCNC(=O)c3ccccc3)n2)c1 | 73.3% | 106% | 84.3% | 53.8% | 65.8% | 84.4% | 66.3% | 52.5% | 53.4%
O=C(Nc1ccc(-n2cc(-c3ccncc3)c(-c3ccc(O)c(Cl)c3)n2)cc1)Nc1ccc(Cl)c(C(F)(F)F)c1 | -42.2% (active) | 19.5% | 19.1% | 13.6% | 13.2% | -3.83% (active) | 63.5% | 7.92% (active) | 9.62% (active)
O=C(O)c1cccc2oc(-c3ccccc3O)nc12 | 71.2% | 45% | 57.5% | 54.3% | 57.9% | 42.3% | 47.8% | 31.3% | 66.4%
C=CC(=O)Nc1cccc(Nc2nc(Nc3ccc(OCCOC(F)F)cc3)ncc2F)c1 | 0.225% (active) | 67.6% | 22% | 6.93% (active) | 4.89% (active) | 11.3% | -35.4% (active) | 24.8% | 33.5%
COc1cccc(-c2nc3sccn3c2-c2ccnc(NCCNC(=O)Nc3cccc(C(F)(F)F)c3)n2)c1 | 61.9% | 61.5% | 68.8% | 39.7% | 46.2% | 40% | 61.6% | 27% | 36.7%
O=S(=O)(CCN1CCOCC1)Nc1cncc(-c2ccc3ncnc(Nc4ccc(F)c(Cl)c4)c3c2)c1 | 81.5% | 44.7% | 66.7% | 51.9% | 45.2% | 72.3% | 73.1% | 57.1% | 71.7%
O=[N+]([O-])c1cccc(C(c2ccccc2)c2ccccc2)c1 | 97.8% | 79.1% | 98% | 75.7% | 85.9% | 56.8% | 91% | 87.2% | 83.3%
COc1ccc(N)c(S)c1 | 108% | 91.7% | 94.4% | 78.9% | 98.2% | – | 112% | 98.2% | –
CCCC(=O)Oc1ccc(/C(=C(\C)c2ccc(OC)cc2)c2ccc(OCCN3CCCCC3)cc2)cc1 | 80.9% | 89.1% | 84.8% | 65.2% | 91.8% | – | 80.7% | 83.3% | –
O=C(NCCNc1nccc(-c2c(-c3cccc(O)c3)nc3sccn23)n1)c1ccc(N2CCOCC2)c(C(F)(F)F)c1 | 66.7% | 74% | 76% | 61.3% | 60.8% | 66.9% | 47.8% | 56.9% | 57%
Cc1ccc(=O)n(-c2ccc(Br)cc2F)c1 | 116% | 99.5% | 107% | 90.7% | 94.6% | – | 84% | 99.9% | 108%
COc1ccc(-c2c(NC(=O)Nc3ccc(Cl)c(C(F)(F)F)c3)cnn2-c2ccc(S(N)(=O)=O)cc2)cc1 | -4.24% (active) | 61.6% | 51.4% | 50.9% | 57.5% | – | 26.8% | 8.88% (active) | 1.8% (active)
NS(=O)(=O)c1ccc(CCN2C(=O)/C(=C\c3ccc(Cl)cc3)C=C2c2ccc(Oc3ccccc3)cc2)cc1 | 73% | 60.1% | 78.2% | 65.8% | 72.3% | – | 80.8% | 81.4% | 48.2%
O=c1c2ccccc2sc2c(N3CCCC3)nc3ccccc3c12 | 127% | 103% | 91.3% | 97% | 98.6% | – | 73% | 92.1% | 102%
Nc1ncc(-c2ccc3ncnc(Nc4cncc(Cl)c4)c3c2)cn1 | 66.4% | 33% | 69.8% | 41.9% | 41.6% | – | 0.263% (active) | 84.5% | 77.8%

Reference: PubChem BioAssay (NCI)
